Assay results published in PubChem BioAssay (NCI).
The panel holds about 83,000 compounds, 20% with a hit somewhere; the sample as a whole holds those more often.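 Single-dose data. Exposure time 48 hours. Values below 10 considered active.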 Calls of active or inactive are those of the source.

System: HOP-92 NSCLC
Assay: NCI-60 one-dose screen, 48 h (100 = growth as untreated, 0 = no growth, -100 = all killed)
Conditions: 10 µM unless noted
Description: Growth inhibition of the HOP-92 human Non-Small Cell Lung tumor cell line is measured as a screen for anti-cancer activity. Cells are grown in 96 well plates and exposed to the test compound for 48 hours. Compounds are tested at a single concentration, which is 10^-5 M for most compounds. The reported endpoint is percent growth (GI% or GIPRCNT), where numbers from 0 - 100% represent growth inhibition, and numbers from -100% - 0 represent cell death. For example, a value of 40 represents 60% growth inhibition. A value of 0 means no net growth occurred over the course of the experiment. A value of -40 indicates 40% of cells at the beginning of the experiment died by the end of the experiment. A value of -100 means all cells are dead at the end of the experiment.
NCI-60 Human Tumor Cell Lines Screen was performed using the standard one-dose NCI protocol, which is described in more detail at https://dtp.cancer.gov/discovery_development/nci-60/default.htm.
Compounds with GIPRCNT values below 10 were considered active. Activity score was based on GIPRCNT using the following formula: […]
Score is 0 for GIPRCNT values of 100 or above, 50 for GIPRCNT values of 0, and 100 for GIPRCNT values of -100.

| SMILES | growth |
| --- | --- |
| CC(C)(C)C(CCc1ccc(Cl)cc1)N1CCN(C2CCCCC2)CC1 (stereo not given) | 45.3% (inactive) |
| COc1ccc(-c2nc3sccn3c2-c2cc(-c3cc(OC)c(OC)c(OC)c3)on2)cc1 | -17.4% (active) |
| C[n+]1cc2cc(C(N)=O)[nH]c3c(=N)c(Cl)c(N)c1c23 | 80% (inactive) |
| CS(=O)c1cccc(-c2ccc3nc(N)n(-c4ccc(C(F)(F)F)cc4)c(=O)c3c2)c1 (stereo not given) | 66.1% (inactive) |
| Cc1ccc(NS(=O)(=O)c2ccc3c(c2)C(=O)CC(c2ccc(C(=O)C(C)C)cc2)N3)cc1C (stereo not given) | 67.9% (inactive) |
| N#CC1=C(c2ccc(Br)cc2)NC(SCC(=O)c2ccc(Br)cc2)NC1=O (stereo not given) | 102% (inactive) |
| CCN1CCN(c2nc(C)cc(NCc3cc(Nc4ccnc5cc(Cl)ccc45)ccc3F)n2)CC1 | 36% (inactive) |
| Cn1cc(-c2csc(-c3cccc(F)c3)n2)c2cccnc21 | -59.6% [100 µM] (active) |
| COc1ccc(Cl)cc1NC(=O)C(Br)C(Br)C(=O)O (stereo not given) | 53.5% (inactive) |
| N#Cc1c(-c2ccccn2)[nH]c(=S)[nH]c1=O | 93.6% (inactive) |
| CC1(C)CC[C@]2(C(=O)N3CCOCC3)CC[C@]3(C)C(=CC[C@@H]4[C@@]5(C)CC[C@H](OC(=O)c6cccnc6)C(C)(C)[C@@H]5CC[C@]43C)[C@@H]2C1 | 66.4% (inactive) |
| Cc1cc(NCc2cc(Nc3ccnc4cc(Cl)ccc34)ccc2F)nc(N2CCN(c3ccccc3)CC2)n1 | 20.6% (inactive) |
| CC(=O)c1nc(Nc2ccc(C)cc2)sc1C | 73.2% (inactive) |
| O=C(COc1ccc(/C=C2\Oc3ccccc3C2=O)cc1)c1ccc(Cl)cc1 | 88% (inactive) |
| N=C1CCC(=N)c2c1c(O)c1ccccc1c2O | 88.7% (inactive) |
| N#Cc1c2c(nn(-c3ccccc3)c1=O)C(O)=C([N+](=O)[O-])C(c1ccccc1)C2 (stereo not given) | 76% (inactive) |
| COc1cccc(-c2nn(-c3ccccc3)cc2-c2ccnc(NCCCNC(=O)Nc3ccc(Cl)c(Cl)c3)c2)c1 | -11.7% (active) |
| N/C(=N/N=C/c1ccccc1)N/N=C\c1ccccc1 | 57.1% (inactive) |
| CCCCCCCCCCN(CCCCCCCCCC)CC(=O)c1ccc2cc(Br)c3ccccc3c2c1 | -77% (active) |
| Cn1c2c(c3ccc(Cl)c(Cl)c31)C(C#N)C1(CCNCC1)NC2=O (stereo not given) | 21.9% (inactive) |

| SMILES | growth |
| --- | --- |
| Cc1ccc(C(=O)CSc2nc(-c3ccc(Br)cc3)c(C#N)c(=O)[nH]2)cc1 | 92.2% (inactive) |
| COC1=CC(=O)C[C@@H](C)[C@]12Oc1c(Cl)c(OC)cc(OC)c1C2=O | 89.4% (inactive) |
| N=c1sc(Cc2ccc(Cl)cc2)cn1CC(=O)c1ccc(F)cc1 | 109% (inactive) |
| COc1ccc(C2C(c3nn[nH]n3)=C(N)Oc3c2ccc2ccccc32)cc1 (stereo not given) | 77.1% (inactive) |
| COc1ccc2[nH]c(O)c(C(=Nc3ccc(N(C)C(=O)CN4CCN(C)CC4)cc3)c3ccccc3)c2c1 | 12.7% (inactive) |
| C=C1C(=O)O[C@H]2[C@H]1CC/C(COC(=O)C(=O)c1c[nH]c3ccc(OC)cc13)=C\CC[C@@]1(C)O[C@@H]21 | -77.2% (active) |
| CCCCCCCCCCCCCCCCCCOc1ccccc1CC(=O)OCCC[N+](C)(C)C | 39.6% (inactive) |
| NC(=S)N/N=C/Cc1ccccc1 | 109% (inactive) |
| CCCCCCCCCCCCCCCCCCOc1ccc(CC(=O)OCC[N+]2(C)CCCC2)cc1 | 110% (inactive) |
| CC1SC(c2ccc(OCc3ccccc3)cc2)N(NC(=O)C(O)(c2ccccc2)c2ccccc2)C1=O (stereo not given) | 50.7% (inactive) |
| CCCCC1CCCCN1C(=O)OCC (stereo not given) | 88.5% (inactive) |
| COc1ccc(/C=c2\nc3n(-c4ccccc4)c4nc5c6c(sc5c(=N)n4n-3c2=O)CCCC6)cc1 | 63.4% (inactive) |
| COc1ccc2c(c1)C(=O)/C(=C/c1cccc(OCC(=O)Nc3nc(C)c(C)s3)c1)O2 | -74.8% (active) |
| Cc1ccc(/C=C/c2c(C(=O)/C=C/c3ccc(C(F)(F)F)cc3)c(C)nc3ccccc23)cc1 | -76% (active) |
| CN(C)CCC=C1c2ccccc2C(C)(C)c2ccccc21 | 36.7% (inactive) |
| Cn1ccc2c(c1=O)C(=O)c1nccc3c1c-2nc1ccccc13 | 62.8% (inactive) |
| NCCCNc1nc2ccccc2c2c(=O)c3cccc(Cl)c3sc12 | 38.1% (inactive) |
| CC/C=C\CCC/C=C1/C(=O)C=C[C@@H]1C/C=C\CCCC(=O)O | 75.3% (inactive) |
| C[n+]1cc2c3c(ccc2c2ccc4cc5c(cc4c21)OCO5)OCO3 | -80.6% (active) |
| CNC(=O)CCN1CCN(CC/C=C2\c3ccccc3Sc3ccc(Cl)cc32)CC1 | -4.86% (active) |
